Assay results published in PubChem BioAssay (NCI).
This is part of a sample that, as a whole, favours compounds with a hit. Of some 79,000 tested, about 15% had one in any assay. A number with no mark means an inactive call. Active and inactive are the calls of the source. Cut-off read from the data, not from the text of the source: active = growth inhibition above about 70%; inactive = the rest.

Test: NCI Yeast Anticancer Drug Screen. Data for the CLN2oe strain (AID 163);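 note: 0% = growth of vehicle-only control cultures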
Conditions: S. cerevisiae CLN2oe strain, at 100.0 µM, hits give high values
Summary of the method: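 Compounds are applied to yeast harbouring a defined cell-cycle control change; reduced growth compared with vehicle-treated controls gives the value.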

SMILES	growth inhibition
CCN(CC)CC[n+]1ccc2c(C)c3[nH]c4ccc(O)cc4c3c(C)c2c1	16%
O=[n+]1c2ccc(Cl)cc2n([O-])c2ccc(Cl)cc21	-1%
CCOP(=O)(OCC)C(Cc1ccccc1)N=C(c1ccccc1)c1ccccc1 (centres undefined)	98% (active)
CC[C@@]1(O)C(=O)OCc2c1cc1n(c2=O)Cc2cc3c(N)cccc3nc2-1	13%
COC1C=COC2(C)Oc3c(C)c(O)c4c(c3C2=O)/C(=N/C2CCC(O)OC2C)C=C(NC(=O)/C(C)=C\C(=O)C2CC2C(O)C(C)C(O)C(C)C(OC(C)=O)C1C)C4=O (centres undefined)	53%
COc1cc2c(c(OC)c1OC)-c1c(cc3c(c1OC)OCO3)CC(C)C(C)(O)C2OC(=O)c1ccccc1 (centres undefined)	45%
O=c1ssc2ncccc12	97% (active)
O=C1C2C(C(=O)N1c1ccc(OCc3ccccc3)cc1)C1c3ccccc3C2C2CCCCN21 (centres undefined)	56%
COc1ccc(-c2cn(-c3ccc(I)cc3)c3ncnc(N)c23)cc1	4%
CCOC(=O)C(NC(=O)c1ccccc1)(N1CCN(c2cc3c(cc2F)c(=O)c(C(=O)O)cn3C2CC2)CC1)C(F)(F)F (centres undefined)	9%
C/C(=N\O)C1CC2C=C(C#N)C1N(Cc1ccccc1)C2 (centres undefined)	-2%
CC/C(=C(\c1ccccc1)c1ccc(OCCN(C)C)cc1)c1ccccc1	97% (active)
COc1ccccc1N=NC(C(=O)c1ccccc1)C(=O)c1ccccc1	97% (active)
CC(O)C(O)C(O)C(/C=N\Nc1ccccc1)=N/Nc1ccccc1 (centres undefined)	28%
COc1ccc(/C=C2\SC(=S)N(/C=C/c3nc4ccccc4[nH]c3=O)C2=O)cc1OC	88% (active)
N#CN=Nc1cc(Cl)c(N=NC#N)cc1Cl	67%
Cc1ccc(S(=O)(=O)Oc2cc(Cl)c(Cl)cc2Cl)cc1	-18%
c1ccc2c(c1)Oc1cccc3cccc-2c13	18%
O=C(c1ccc(Cl)cc1Cl)C(Cl)Cl	98% (active)
CC(C)C1=CCC2C(=C1)CCC1C(C)(C(=O)O)CCCC21C (centres undefined) (tested in a mixture with another compound)	96% (active)

SMILES	growth inhibition
COc1cc(/C=C2\CCc3ccccc3C2=O)cc(OC)c1OC	74% (active)
CC(=O)[O][Bi]([c]1ccccc1)[c]1ccccc1	91% (active)
S=C(N/N=C/c1ccccn1)Nc1ccc(Cl)cc1	79% (active)
COc1cc(CC2CC(c3ccc4c(c3)OCO4)OC2=O)cc(OC)c1OC (centres undefined)	15%
CNC1C(OC2C(OC3C(O)C(O)C(N=C(N)N)C(O)C3N=C(N)N)OC(C)C2(O)CO)OC(CO)C(O)C1O (centres undefined)	-12%
NNC(=O)CCc1ccc2ccc3ccccc3c2c1	60%
Oc1ccc2ccccc2c1C(c1ccc(Cl)cc1)c1c(O)ccc2ccccc12	82% (active)
CCCCN(CCCC)CCSc1ccc(Cl)cc1	59%
CCC(C)COC(=O)c1ccc(N=Cc2ccc(C=Nc3ccc(C(=O)OCC(C)CC)cc3)cc2)cc1 (centres undefined)	0%
CC1(C)C(=O)OC(n2cc(F)c(=O)[nH]c2=O)C1=O (centres undefined)	-1%
O=[N+]([O-])CC(SCc1ccccc1)c1ccc2c(c1)OCO2 (centres undefined)	97% (active)
COc1cc2c(cc1[N+](=O)[O-])C(=O)C(Br)(Br)CCC2	93% (active)
OCC1OC(OCC(O)C(O)C(O)C(/C=N/Nc2ccccc2)=N/Nc2ccccc2)C(O)C(O)C1O (centres undefined)	40%
COc1ccc(N=C2C(=O)Nc3ccc(Br)cc32)cc1	1%
Cn1c(=O)c2ccccc2c2ccccc21	51%
CC[n+]1ccc2c(C)c3[nH]c4ccc(O)cc4c3c(C)c2c1	41%
CC(=O)ON1C(=O)c2cccc3cccc(c23)C1=O	77% (active)
COc1ccc2ccc3ccccc3c2c1C=O	81% (active)
OC1CCCc2c1cc1ccc3cccc4ccc2c1c34 (centres undefined)	91% (active)
